Reference: PubChem BioAssay (Tox21)
Records with an inconclusive call do not appear. A number with no mark means an inactive call. Calls follow the shape of the full dose curve.

Test: qHTS assay to identify small molecule agonists of the AP-1 signaling pathway (AID 1159526)
Settings: ME-180 (cervical carcinoma) AP-1-bla reporter, beta-lactamase FRET ratio, 5 h; series mostly up to 76.8 µM; activation: at the top concentration
% is scaled to controls: 0 for no effect and ±100 for the full control effect.

SMILES | activation
NS(=O)(=O)c1ccccc1OC(F)(F)F | -4.04%
C[C@@H]1C[C@H]2[C@@H]3C[C@H](F)C4=CC(=O)C=C[C@]4(C)[C@@]3(F)[C@@H](O)C[C@]2(C)[C@@]1(O)C(=O)CO | 4.7% [at 35.3 µM]
CCOC(=O)CC#N | -7.12%
CC(=O)OCC(=O)[C@@]1(O)[C@H](OC(C)=O)C[C@H]2[C@@H]3CCC4=CC(=O)C=C[C@]4(C)[C@@]3(F)[C@@H](O)C[C@@]21C | 5.86% [at 35.3 µM]
COCCOCCOCCOC | -2.16%
C=COCCOCCOC=C | 6.52%
BrC/C=C/CBr | -6.33% [at 15.8 µM]
C[N+](C)(C)CC(O)CCl (configuration not stated) | -13.9%
CCCCCCCCCCCCC | 2.66%
CCCCC[Si](OCC)(OCC)OCC | 0.76%
C/C=C(\C)C(=O)OCC/C=C\CC | 4.49%
CNC(=O)NC | 0.639%
CC1CCC(C(C)(C)S)C(=O)C1 (configuration not stated) | -4.45%
CC(=O)N1CCN(c2ccc(O)cc2)CC1 | 2.11% [at 35.3 µM]
O=S(=O)(O)CCO | -3.23%
FC(F)(F)c1ccc(Cl)cc1Cl | -12.1%
CCCCCCCCCCCCCC(=O)OC | -3.65%
CCCCOC(=O)C(=O)OCCCC | 0.0386%
Nc1nc(=O)n([C@@H]2O[C@H](CO)[C@@H](O)[C@@H]2F)cc1I | 1.42% [at 35.3 µM]

SMILES | activation
C[C@H]1O[C@H](O[C@H]2[C@H](O)[C@@H](O)[C@@H](O[C@H]3[C@H](O)[C@@H](O)[C@H](O)O[C@@H]3CO)O[C@@H]2CO)[C@H](O)[C@@H](O)[C@@H]1N[C@H]1C=C(CO)[C@@H](O)[C@H](O)[C@H]1O | -3.86% [at 35.3 µM]
CC(=O)Nc1ccc(C)cc1 | -4.92%
C=CC(C)(O)CC/C=C(\C)CC (configuration not stated) | -5.87%
O=C(O)c1c(Cl)ccc(Cl)c1Cl | 0.341%
CC(C)COC(=O)COc1ccc(Cl)cc1Cl | -4.15%
CNC(=O)C(c1ccccc1)c1ccccc1 | -4.6%
Cc1nc2ccccc2c(=O)o1 | -1.21%
C=C[C@@H](C)CCC=C(C)C | -2.29%
NC(=O)NC(=O)Cc1ccccc1 | -7.95% [at 35.3 µM]
Nc1ccc(S(=O)(=O)NC(=O)c2ccccc2)cc1 | 12.1% [at 35.3 µM]
CC(=O)OCCCc1ccccc1 | -0.0268%
CCCCCCCCCCCCOC(C)=O | -7.31%
c1ccccc1 | -3.22%
NC(=O)NNC(N)=O | -2.23%
Cc1cc(O)c2c(c1)C(=O)c1cccc(O)c1C2=O | 0.469% [at 35.3 µM]
O=C(O)c1ccccc1C(=O)OCc1ccccc1 | -9.29%
CN(C)CCOCCN(C)CCO | 2.16%
CC(C)(CO)[C@@H](O)C(=O)NCCCO | -1.71% [at 35.3 µM]
